Only some compounds are listed: those with a hit (about 3.5% of all), similar ones and a draw of the others.
NS1 function inh: qHTS Assay for Inhibitors of Influenza NS1 Protein Function; AID 2326, 2010; 0.4% of 270,000 active; Potency, µM (highest dose often 46.1 µM), for inactives: at the highest dose activity, positive = more growth; calls by dose curve; further: actives are rising curves; nearly all actives have a fitted effect of over 50% in size
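S. cerevisiae expressing influenza A NS1, grown in glucose, washed, then diluted 1:100 into pH 6.0 -URA galactose medium with 23 nl compound. Growth recovery read as OD600; NS1-free strain serves as control.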
Sm TGR block: qHTS Assay for the Inhibitors of Schistosoma Mansoni Peroxiredoxins; 3% of 360,000 active; AID 485364, 2010; Potency, µM (top dose mostly 114 µM), for the others: at the highest dose activity change, negative = inhibition, usual class: inhibitors; purified TGR, DTNB reduction, TNB absorbance 405 nm; further: on the % scale 0 is the no-effect control and ±100 the full control effect; nearly all actives have a fitted effect of over 60% in size
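Kinetic colorimetric format: TGR-catalysed, NADPH-driven DTNB reduction monitored via TNB absorbance. Enzyme dispensed at 20 nM; compound exposure 15 min at room temperature before reaction start.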
RE007 growth inh: qHTS Assay for Inhibitors of the HIV-1 protein Vpr. S. pombe RE007 Vpr strain, BacTiter-Glo ATP luminescence, 24 h. Potency, µM (top dose mostly 92.2 µM), for the others: top-dose activity change, negative = less growth, usual class: inhibitors. 0.21% of 360,000 active. AID 651644, 2012; active means well fitted falling curve with a large enough effect; inconclusive means small, poorly fitted or top-dose-only effect; inactive means no such curve, though single readings can be large or run the other way; further: on the % scale 0 is the no-effect control and ±100 the full control effect; nearly all actives have a fitted effect of over 50% in size
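Fission yeast strain RE007, carrying one chromosomally integrated HIV-1 vpr copy, was seeded at OD 0.01 in PMG+AL medium with 23 nL pinned compound. After 24 h at 30 °C and 99% humidity, viability was read by BacTiter-Glo luminescence.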
Giardia FBPA inh-1: qHTS Assay for Inhibitors of Fructose-1,6-bisphosphate Aldolase from Giardia Lamblia; 0.71% of 290,000 active; AID 2451, 2010; A8B2U2; purified Giardia FBPA; Potency, µM (top dose mostly 59.6 µM), for inactives: at the highest dose activity, negative = inhibition, usual class: inhibitors; further: on the % scale 0 is the no-effect control and ±100 the full control effect; nearly all actives have a fitted effect of over 55% in size
Target sequence (A8B2U2 whole entry, looked up): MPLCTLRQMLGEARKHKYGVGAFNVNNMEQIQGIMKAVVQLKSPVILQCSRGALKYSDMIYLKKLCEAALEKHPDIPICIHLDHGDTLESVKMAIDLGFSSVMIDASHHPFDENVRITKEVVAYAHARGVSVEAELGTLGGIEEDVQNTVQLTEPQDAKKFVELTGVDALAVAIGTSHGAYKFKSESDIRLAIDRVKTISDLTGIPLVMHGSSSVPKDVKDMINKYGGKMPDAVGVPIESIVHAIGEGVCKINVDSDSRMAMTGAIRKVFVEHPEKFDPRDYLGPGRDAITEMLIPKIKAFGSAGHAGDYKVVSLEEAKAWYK
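40 nM FBPA preincubated 10 min at RT with compound (up to 57.5 uM final), then substrate plus GAPDH/TPI/NAD/arsenate coupling and diaphorase/resazurin added. Fluorescence read after 20 min at RT, 525/598 nm.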
LmPK inh: qHTS Assay for Inhibitors of Leishmania Mexicana Pyruvate Kinase (LmPK) | AID 1721, 2009 | 0.37% of 290,000 active | Potency, µM (titrated, usually from 57.5 µM), for the others: top-dose activity change, negative = inhibition, usual class: inhibitors | purified LmPK, Kinase-Glo ATP luminescence, 1 h; further: on the % scale 0 is the no-effect control and ±100 the full control effect
Target sequence (Q27686 whole entry, looked up): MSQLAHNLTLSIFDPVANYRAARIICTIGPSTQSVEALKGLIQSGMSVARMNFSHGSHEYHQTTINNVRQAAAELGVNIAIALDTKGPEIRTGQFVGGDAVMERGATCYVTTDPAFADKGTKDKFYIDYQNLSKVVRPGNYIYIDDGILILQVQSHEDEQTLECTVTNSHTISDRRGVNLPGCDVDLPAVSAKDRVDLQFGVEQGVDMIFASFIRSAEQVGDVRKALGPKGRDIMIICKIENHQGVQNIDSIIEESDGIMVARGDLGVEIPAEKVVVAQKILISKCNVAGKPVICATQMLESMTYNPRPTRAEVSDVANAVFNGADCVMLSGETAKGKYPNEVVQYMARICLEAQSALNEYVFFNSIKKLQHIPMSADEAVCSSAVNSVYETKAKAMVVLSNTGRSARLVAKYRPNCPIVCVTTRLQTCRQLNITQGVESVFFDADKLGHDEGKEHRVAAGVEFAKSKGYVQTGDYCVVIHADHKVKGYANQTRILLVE
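Kinase-Glo luminescence read after 1 h RT reaction of 0.1 nM LmPK with 0.5 mM PEP and 0.1 mM ADP. Activity scaled between uninhibited and enzyme-free controls.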
Tb PYK inh: qHTS of Trypanosoma Brucei Inhibitors; AID 624173, 2012; Potency, µM (top dose mostly 76.8 µM), without a hit: top-dose activity, negative = inhibition, most hits filed as inhibitors; pyruvate kinase (Trypanosoma brucei), Q57TT1; TbPYK enzyme, Kinase-Glo Plus ATP luminescence, 45 min; 0.12% of 410,000 active; further: on the % scale 0 is the no-effect control and ±100 the full control effect; nearly all actives have a fitted effect of over 50% in size
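ADP (130 uM final) triggers the TbPYK reaction after compound addition; incubation is 45 min at room temperature. Kinase-Glo Plus is then added and luminescence imaged. Normalized data are fitted to concentration-effect curves.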
Giardia growth: qHTS Assay for Inhibitors of Fructose-1,6-bisphosphate Aldolase from Giardia Lamblia: Giardia lamblia growth inhibition | shares compounds with Giardia FBPA inh-1 | Giardia lamblia trophozoite growth inhibition | Potency, µM (highest dose often 57.5 µM), for the others: at the highest dose activity change, negative = inhibition, hits mostly inhibitors | 5% of 1,500 active | AID 2785, 2010;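 further: trophozoites exposed to compound for 48 h at 37 °C; on the % scale 0 is the no-effect control and ±100 the full control effect; nearly all actives have a fitted effect of over 70% in size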
Mammalian tox: qHTS Assay for Inhibitors of Fructose-1,6-bisphosphate Aldolase from Giardia Lamblia: Mammalian cellular toxicity; shares compounds with Giardia FBPA inh-1; mammalian cell viability counter-screen, qHTS; Potency, µM (highest dose often 57.5 µM), for the others: at the highest dose viability change, negative = toxicity, most hits filed as inhibitors; 4% of 1,500 active;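 further: Chinese hamster ovary cells used as mammalian cytotoxicity surrogate; viability measured as cellular ATP by luminescence; compound exposure lasted 48 h before reading; on the % scale 0 is the no-effect control and ±100 the full control effect; nearly all actives have a fitted effect of over 60% in size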
Giardia FBPA inh-2: qHTS Assay for Inhibitors of Fructose-1,6-bisphosphate Aldolase from Giardia Lamblia: Primary screen confirmation | Potency, µM (series often up to 57.5 µM), for the others: top-dose activity change, negative = inhibition, actives largely listed as inhibitors | AID 2787, 2010 | shares compounds with Giardia FBPA inh-1 | purified Giardia aldolase enzyme activity, qHTS | 5% of 1,500 active; further: on the % scale 0 is the no-effect control and ±100 the full control effect; nearly all actives have a fitted effect of over 45% in size
Rabbit FBPA inh: qHTS Assay for Inhibitors of Fructose-1,6-bisphosphate Aldolase from Giardia Lamblia: Rabbit FBPA Selectivity. shares compounds with Giardia FBPA inh-1. AID 2794, 2010. Rabbit muscle FBPA enzyme inhibition, selectivity counter-screen. 4% of 1,500 active. Potency, µM (top dose mostly 57.5 µM), without a hit: top-dose activity, negative = inhibition, usual class: inhibitors; further: on the % scale 0 is the no-effect control and ±100 the full control effect; nearly all actives have a fitted effect of over 60% in size
GAPDH counter: qHTS Assay for Inhibitors of Fructose-1,6-bisphosphate Aldolase from Giardia Lamblia: Coupling assay counterscreen confirmation; shares compounds with Giardia FBPA inh-1; GAPDH coupling enzyme counterscreen, biochemical, qHTS; Potency, µM (doses to about 57.5 µM), for inactives: top-dose activity change, negative = inhibition, hits mostly inhibitors; 6% of 1,500 active; further: on the % scale 0 is the no-effect control and ±100 the full control effect; nearly all actives have a fitted effect of over 55% in size
The depositor's hits bear a star; ? = inconclusive; . = no result shown; [ ] = remark or other dose. Unless noted, the call rests on the fitted dose curve; in most records, active means well fitted curve in the direction sought with a large enough effect; inconclusive means small, poorly fitted or top-dose-only effect, or another doubt; inactive means no such curve, though single readings can be large; an effect the other way counts as inactive or inconclusive. Potency means the concentration at half of the fitted maximal effect.

SMILES	NS1 function inh	Sm TGR block	RE007 growth inh	Giardia FBPA inh-1	LmPK inh	Tb PYK inh	Giardia growth	Mammalian tox	Giardia FBPA inh-2	Rabbit FBPA inh	GAPDH counter
O=C1CCCc2cc(S(=O)(=O)N3CCCC(C(=O)NCc4ccc(Cl)cc4)C3)ccc2N1 (stereo not drawn)	.	4%	.	.	.	-2%	.	.	.	.	.
CCC(C#CCN1CCCCC1)(CC)OCCC#N	2%	0%	-21%	1%	1%	-6%	.	.	.	.	.
Cc1ccccc1Cc1c(C)nc2c(-c3ccccc3)c(C)[nH]n2c1=O	.	0%	.	.	.	2%	.	.	.	.	.
CCCc1nc(SCc2cc(=O)c3ccc(C)c(C)c3[nH]2)n[nH]1	.	-2%	.	.	.	4%	.	.	.	.	.
COc1ccc(CNCc2cc3c(cc2[N+](=O)[O-])OCO3)cc1	7%	-28%	1%	13µM*	1%	2%	?	-4%	-14%	-7%	1%
Cc1ccc2cc(C(c3nnnn3Cc3ccccc3)N3CCc4ccccc43)c(=O)[nH]c2c1 (stereo not drawn)	0%	4%	0%	-16%	-5%	-14%	.	.	.	.	.
CCOC(=O)c1oc2c(O)c(O)ccc2c(=O)c1-c1nncn1-c1ccccc1	12%	-3%	-17%	4.5µM*	-4%	-7%	-28%	-20%	?	?	-18%
Cc1ccc(Cn2c(C3CCCN3c3nc(C)cs3)nc3cc(C(F)(F)F)ccc32)cc1 (stereo not drawn)	-73%	-25%	-16%	28µM*	1%	-1%	12%	-10%	3%	2%	12%
O=C(NCCCN1CCCC1)c1ccc(CS(=O)(=O)c2ccc(Br)cc2)o1	1%	-20%	-9%	-17%	11%	0%	.	.	.	.	.
CCN1CCN(CC(=O)n2c3c(c4ccccc42)CC(C)CC3)CC1 (stereo not drawn)	-35%	-25%	-24%	-8%	2%	-1%	.	.	.	.	.
Cc1cc(C)cc(N2C(=O)CC(Sc3ncn[nH]3)C2=O)c1 (stereo not drawn)	-13%	0.5µM*	-8%	20µM*	-3%	-15%	22%	-4%	4%	4%	11%
O=C(O)c1cc(-c2cc(C(=O)O)c3ccccc3n2)nc2ccccc12	2%	-7%	.	2.5µM*	1%	.	-13%[38.3 µM]	-11%	-2%	4%	-6%
CCN1CCc2nc(N)sc2C1	.	-8%	-22%	11µM*	2%	?	-19%	14%	?	?	28µM*
CCn1c(-c2csc3c2CCCC3)n[nH]c1=S	-1%	-7%	25%	-5%	?	?	.	.	.	.	.
O=C(CSc1nc2ccsc2c(=O)n1Cc1ccccc1Cl)NCc1ccc(Cl)cc1	.	3%	.	.	.	2%	.	.	.	.	.
Cc1ccc(NC(=O)CCc2ccccc2)cc1C	.	.	9%	.	.	-1%	.	.	.	.	.
O=C(O)CN1C(=O)CN=C(c2ccccn2)c2cc(Cl)ccc21	-11%	18%	1%	20µM*	-4%	2%	-15%	-3%	0%	7%	8%
N#Cc1c(NC(=O)CCC(=O)O)sc2c1CCCCC2	-5%	-3%[57.1 µM]	0%	16µM*	11%	35µM*	-6%	10%	-18%	-2%	-9%
CN1CCN(C(=S)NC(=O)c2ccc(Br)cc2)CC1	-2%	-22%	10%	18µM*	?	-22%	-6%	-3%	9%	-1%	9%
COC(=O)c1ccccc1NC(=O)c1nc(SCc2ccccc2C)ncc1Cl	.	0%	.	.	.	5%	.	.	.	.	.
COc1cccc(C(=O)NC(=S)Nc2nnn(C)n2)c1	-12%	?	1%	1.6µM*	-6%	-15%	-18%[38.3 µM]	-1%	-2%	5%	7%
CCC(C)NC(=O)CSc1nc2cc3c(cc2c(=O)n1CCCCCC(=O)NCc1ccc2c(c1)OCO2)OCO3 (stereo not drawn)	.	47%	.	.	.	5%	.	.	.	.	.
Cc1cccc(NC(=O)CSc2n[nH]c(-c3ccncc3)n2)c1C	0%	-10%	-1%	22µM*	-6%	-10%	14%	-2%	6%	15%	17%
Cc1ccc(Cn2c(SCc3ccc(C(=O)N4CCCCCC4)cc3)nc3ccncc32)cc1	.	0%	.	.	.	1%	.	.	.	.	.
NNc1n[nH]c(=S)n1N	-9%	-18%	-12%	1.8µM*	0%	-22%	20%[38.3 µM]	-4%	16µM*	18µM*	18µM*
SMILES	NS1 function inh	Sm TGR block	RE007 growth inh	Giardia FBPA inh-1	LmPK inh	Tb PYK inh	Giardia growth	Mammalian tox	Giardia FBPA inh-2	Rabbit FBPA inh	GAPDH counter
O=C(NCSc1ccncn1)c1ccccc1	-3%	28µM*	-16%	16µM*	0%	1%	8%[10.4 µM]	1%	7%	5%	10%
COc1ccc(-c2cc(-c3ccco3)[nH]c(=O)c2C#N)cc1OC	1%	4µM*	6%	16µM*	4%	3%	19%	-14%	-15%	-11%	-4%
CC1CCN(S(=O)(=O)c2nnc(NC(=O)c3ccc(C(C)C)cc3)s2)CC1	.	5%	.	.	.	1%	.	.	.	.	.
Cc1[nH]c(=S)[nH]c(=O)c1CCCO	-3%	8%	11%	-30%	0%	15%	.	.	.	.	.
CCCCC(=Nc1ccc(N)cc1)C1=C(O)C(C(=O)OC)C(C)(C)CC1=O (stereo not drawn)	-3%	-27%	-13%	?	4%	-10%	.	.	.	.	.
COc1ccc(CCNc2oc(/C=C/c3ccc(OC)c(OC)c3)nc2C#N)cc1	.	2%	.	.	.	-3%	.	.	.	.	.
N#CC(C#N)=C(C#N)c1ccc(Nc2ccccc2)cc1	-74%	2.8µM*	18%	22µM*	-27%	-5%	?	-8%	-17%	-8%	-18%
